Laboratory results published in the supplement of paper PMC12494721.
Structures can show the parent of a compound that is named as a salt.

How the values were obtained:
Details in all cases: incubation time: 27 h, anaerobic, 37 °C;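 for the amine columns active = adjusted P below 0.05 in both replicates with a change the same way and a mean fold change under 0.8 or over 1.25; inactive = the rest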
[1] = tested on: Clostridium sporogenes DSM 1664; test: growth (OD595) fold change vs plate DMSO controls (fold change (ratio)); higher = more growth
Method in brief: (§1)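 The 96-well mGAM cultures had been kept anaerobic for 27 h at 37 °C before being shaken and read at 595 nm. Blank subtraction, compound background correction with 20 µM compound solutions in water, and a calibration factor of 5 turned the readings into OD. Growth is given as the fold change versus the median of plate DMSO controls. Fold changes above 1.5 were set to NA, and the values are means of 2 biological replicates.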

Escherichia coli IAI1 [2] = test: as above
Method in brief: as §1

[3] = tested on: Klebsiella aerogenes DSM 30053; test: as above
Method in brief: as §1

[4] = tested on: Ruminococcus gnavus DSM 108212; test: as above
Method in brief: as §1

[5] = tested on: Klebsiella aerogenes DSM 30053; test: fold change of Histamine concentration vs plate DMSO controls (fold change (ratio)); higher = more amine produced, active = hit call of the paper (significant change in both replicates, either direction)
Method in brief: (§2)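 Amine values are fold changes relative to DMSO-only wells on the same plate. They derive from 27 h, 37 °C anaerobic mGAM cultures of four gut bacterial strains in 80 µL wells, dosed at 20 µM final, or 50 µM final for sweeteners. Extraction of the whole culture, LC–triple-quadrupole MS in dynamic MRM mode, external calibration curves and within-batch drift correction were used, with 2 biological replicates averaged.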

[6] = tested on: Clostridium sporogenes DSM 1664; test: fold change of Tryptamine concentration vs plate DMSO controls (fold change (ratio)); higher = more amine produced, active = hit call of the paper (significant change in both replicates, either direction)
Method in brief: as §2

[7] = tested on: Ruminococcus gnavus DSM 108212; test: as above
Method in brief: as §2

Escherichia coli IAI1 [8] = test: fold change of Putrescine concentration vs plate DMSO controls (fold change (ratio)); higher = more amine produced, active = hit call of the paper (significant change in both replicates, either direction)
Method in brief: as §2

[9] = tested on: Klebsiella aerogenes DSM 30053; test: as above
Method in brief: as §2

Escherichia coli IAI1 [10] = test: fold change of Cadaverine concentration vs plate DMSO controls (fold change (ratio)); higher = more amine produced, active = hit call of the paper (significant change in both replicates, either direction)
Method in brief: as §2

[11] = tested on: Klebsiella aerogenes DSM 30053; test: as above
Method in brief: as §2

[12] = tested on: Ruminococcus gnavus DSM 108212; test: fold change of 2-Phenylethylamine concentration vs plate DMSO controls (fold change (ratio)); higher = more amine produced, active = hit call of the paper (significant change in both replicates, either direction)
Method in brief: as §2

Compound | growth [1] | growth (Escherichia coli IAI1 [2]) | growth [3] | growth [4] | fold change of Histamine concentration [5] | fold change of Tryptamine concentration [6] | fold change of Tryptamine concentration [7] | fold change of Putrescine concentration (Escherichia coli IAI1 [8]) | fold change of Putrescine concentration [9] | fold change of Cadaverine concentration (Escherichia coli IAI1 [10]) | fold change of Cadaverine concentration [11] | fold change of 2-Phenylethylamine concentration [12]
CCCCOc1cc(C(=O)OCCN(CC)CC)ccc1N [Benoxinate hydrochloride] (20 µM) | 1.06 | 0.951 | 0.988 | 1.01 | 1.05 (inactive) | 0.997 (inactive) | 1.04 (inactive) | 0.973 (inactive) | 1.01 (inactive) | 0.978 (inactive) | 0.998 (inactive) | 1.04 (inactive)
O=c1[nH]c(=O)n(C2CCCO2)cc1F (stereo not drawn) [Tegafur] (20 µM) | 1.08 | 0.975 | 1.01 | 0.933 | 0.969 (inactive) | 1.01 (inactive) | 1.06 (inactive) | 1.25 (inactive) | 1 (inactive) | 0.967 (inactive) | 1.01 (inactive) | 1.03 (inactive)
C[C@@]12CC[C@@H]3[C@@](CC[C@H]4[C@@]3(C)CCC[C@@]4(C)C(=O)O)(CC1=O)C2 [Iso-Steviol] (50 µM) | 1.08 | 0.954 | 1.03 | 1.09 | 1.02 (inactive) | 0.905 (inactive) | 1 (inactive) | 0.992 (inactive) | 1.02 (inactive) | 0.963 (inactive) | 1.02 (inactive) | 0.996 (inactive)
CCN(CC)CCc1nc(-c2ccccc2)no1 [Oxolamine citrate salt] (20 µM) | 1.13 | 0.976 | 0.968 | 1.01 | 1.04 (inactive) | 1.04 (inactive) | 1.03 (inactive) | 0.967 (inactive) | 1.01 (inactive) | 1.02 (inactive) | 0.987 (inactive) | 1.03 (inactive)
CC(=O)Nc1ccc(C(=O)O)cc1 [Acedoben] (20 µM) | 1.09 | 1 | 0.977 | 0.997 | 1.02 (inactive) | 0.935 (inactive) | 1.03 (inactive) | 1.01 (inactive) | 1 (inactive) | 1.02 (inactive) | 0.995 (inactive) | 1 (inactive)
CCN(CC)CCOC(=O)C1(c2ccc([N+](=O)[O-])cc2)CCCC1 [Nitrocaramiphen hydrochloride] (20 µM) | 0.793 | 1.07 | 0.995 | 1.02 | 1.03 (inactive) | 0.949 (inactive) | 1.04 (inactive) | 1.03 (inactive) | 0.982 (inactive) | 1.03 (inactive) | 0.98 (inactive) | 0.995 (inactive)
COC(=O)Nc1nc2cc(C(=O)c3cccs3)ccc2[nH]1 [Nocodazole] (20 µM) | 0.969 | 1.01 | 1.02 | 1.05 | 0.98 (inactive) | 0.968 (inactive) | 0.999 (inactive) | 0.977 (inactive) | 1 (inactive) | 0.996 (inactive) | 1.03 (inactive) | 1.03 (inactive)
N[C@@H](Cc1ccc(O)c(O)c1)C(=O)O [Levodopa] (20 µM) | 1.09 | 0.977 | 0.989 | 0.94 | 1.05 (inactive) | 1.03 (inactive) | 1.03 (inactive) | 1 (inactive) | 1.02 (inactive) | 0.975 (inactive) | 0.997 (inactive) | 1.04 (inactive)
CCOC(=O)OC(C)OC(=O)[C@@H]1N2C(=O)[C@@H](NC(=O)[C@H](N)c3ccccc3)[C@H]2SC1(C)C (stereo partly drawn) [Bacampicillin hydrochloride] (20 µM) | 0 | 1.16 | 1.46 | 0.0946 | 1.02 (inactive) | 0.0203 (active) | 0.0343 (active) | 0.928 (inactive) | 1.07 (inactive) | 1.6 (active) | 1.05 (inactive) | 0.0374 (active)
COc1ccc(-c2ccc3cc(C(=O)O)ccc3c2)cc1C12CC3CC(CC(C3)C1)C2 [Adapalene] (20 µM) | 0.829 | 1 | 1.04 | 1.18 | 1.02 (inactive) | 0.96 (inactive) | 1.04 (inactive) | 1.02 (inactive) | 1 (inactive) | 1.02 (inactive) | 0.994 (inactive) | 1.06 (inactive)
C[C@H]1O[C@H](O[C@H]2[C@H](O)[C@@H](O)[C@@H](O[C@@H]([C@H](O)[C@@H](O)C=O)[C@H](O)CO)O[C@@H]2CO)[C@H](O)[C@@H](O)[C@@H]1N[C@H]1C=C(CO)[C@@H](O)[C@H](O)[C@H]1O [Acarbose] (20 µM) | 0.918 | 1.03 | 1.04 | 1.05 | 1.15 (inactive) | 1.02 (inactive) | 0.997 (inactive) | 0.948 (inactive) | 1.07 (inactive) | 1.12 (inactive) | 0.996 (inactive) | 0.978 (inactive)
COC(=O)Nc1nc2cc(C(=O)c3ccc(F)cc3)ccc2[nH]1 [Flubendazol] (20 µM) | 0.949 | 1.04 | 1.12 | 1.04 | 0.979 (inactive) | 1 (inactive) | 0.934 (inactive) | 0.943 (inactive) | 1.02 (inactive) | 0.956 (inactive) | 1.01 (inactive) | 0.919 (inactive)
CCN1CCC[C@H]1CNC(=O)c1c(OC)ccc(Br)c1OC [Remoxipride hydrochloride] (20 µM) | 1.09 | 1.03 | 0.988 | 1.01 | 1.04 (inactive) | 0.946 (inactive) | 0.945 (inactive) | 0.998 (inactive) | 1.02 (inactive) | 1.03 (inactive) | 0.989 (inactive) | 0.92 (inactive)
CCOc1ccc(NC(N)=O)cc1 [(4-Ethoxyphenyl)urea] (50 µM) | 1.13 | 0.949 | 0.994 | 1.09 | 0.964 (inactive) | 0.979 (inactive) | 0.999 (inactive) | 0.971 (inactive) | 0.986 (inactive) | 1.11 (inactive) | 1.01 (inactive) | 0.947 (inactive)
Nc1ccc(S(=O)(=O)c2ccc(N)cc2)cc1 [Dapsone] (20 µM) | 1.06 | 1.02 | 0.979 | 1.2 | 0.967 (inactive) | 1.03 (inactive) | 0.982 (inactive) | 1.04 (inactive) | 0.981 (inactive) | 1.02 (inactive) | 1 (inactive) | 1.04 (inactive)
CC1=C(C)C(=O)C(C(CCCCCC(=O)O)c2ccccc2)=C(C)C1=O (stereo not drawn) [Seratrodast] (20 µM) | 0.927 | 0.998 | 1 | 0.979 | 1 (inactive) | 1.01 (inactive) | 0.908 (inactive) | 1.05 (inactive) | 1.02 (inactive) | 0.965 (inactive) | 1.01 (inactive) | 0.899 (inactive)
c1ccc2c(CC3=NCCN3)cccc2c1 [Naphazoline hydrochloride] (20 µM) | 0.845 | 0.633 | 0.644 | 0.57 | 1.01 (inactive) | 1.01 (inactive) | 1.01 (inactive) | 0.978 (inactive) | 1 (inactive) | 0.96 (inactive) | 1 (inactive) | 0.994 (inactive)
OCCN1CCN(CCCN2c3ccccc3C=Cc3ccccc32)CC1 [Opipramol dihydrochloride] (20 µM) | 1.12 | 0.948 | 0.983 | 0.902 | 1.03 (inactive) | 1.07 (inactive) | 1.02 (inactive) | 0.888 (inactive) | 0.994 (inactive) | 1.04 (inactive) | 0.98 (inactive) | 1.02 (inactive)
Fc1ccc(C(c2ccc(F)cc2)N2CCN(C/C=C/c3ccccc3)CC2)cc1 [Flunarizine dihydrochloride] (20 µM) | 1.15 | 1.05 | 1.1 | 0.897 | 0.894 (inactive) | 1.05 (inactive) | 0.851 (inactive) | 1.07 (inactive) | 0.981 (inactive) | 0.979 (inactive) | 1.04 (inactive) | 0.977 (inactive)
CCN1CCCC(OC(=O)C(c2ccccc2)c2ccccc2)C1 (stereo not drawn) [Piperidolate hydrochloride] (20 µM) | 1.1 | 1.01 | 0.987 | 0.893 | 1.02 (inactive) | 1.07 (inactive) | 1.01 (inactive) | 1.02 (inactive) | 1 (inactive) | 1.02 (inactive) | 0.993 (inactive) | 1.06 (inactive)
CCOC(=O)C(C)(N)Cc1cc(I)c(Oc2cc(I)c(O)c(I)c2)c(I)c1 (stereo not drawn) [Etiroxate hydrochloride] (20 µM) | 1.06 | 1.02 | 1.02 | 1.14 | 1.04 (inactive) | 1.03 (inactive) | 0.923 (inactive) | 0.951 (inactive) | 0.99 (inactive) | 0.958 (inactive) | 1 (inactive) | 1.01 (inactive)
Nc1ncnc2c1ncn2C1OC(COP(=O)(O)O)C(O)C1O (stereo not drawn) [Adenosine 5'-monophosphate monohydrate] (20 µM) | 1.05 | 1.01 | 0.973 | 0.96 | 1.07 (inactive) | 1.01 (inactive) | 1.02 (inactive) | 1.04 (inactive) | 1.02 (inactive) | 0.991 (inactive) | 0.987 (inactive) | 1.01 (inactive)
CN(C)CCCN1c2ccccc2Sc2ccc(Cl)cc21 [Chlorpromazine hydrochloride] (20 µM) | 0.986 | 1.21 | 1.03 | 1.29 | 0.88 (inactive) | 1.06 (inactive) | 0.908 (inactive) | 1.14 (inactive) | 0.959 (inactive) | 0.934 (inactive) | 1.01 (inactive) | 0.935 (inactive)
O=C(NCC1CCCCN1)c1cc(OCC(F)(F)F)ccc1OCC(F)(F)F (stereo not drawn) [Flecainide acetate] (20 µM) | 0.94 | 0.991 | 1.01 | 0.997 | 1 (inactive) | 0.99 (inactive) | 1.03 (inactive) | 0.98 (inactive) | 0.976 (inactive) | 0.987 (inactive) | 0.989 (inactive) | 1.06 (inactive)
